Data on 106 compounds can be found in PubChem BioAssay AID686978 (National Center for Advancing Translational Sciences (NCATS), 2013).

The structures appear in SMILES notation. In all, about 420,000 compounds went through this assay and about 64,000 (15%) were called active. Roughly 27% stayed inconclusive and do not appear here. Calls follow the shape of the dose curve; as a rule, active = well fitted inhibition curve with a large enough effect; inconclusive = small, poorly fitted or top-dose-only effect; inactive = flat fitted curve, though single readings scatter. A selection follows. Where a call stands in place of a potency, no number is given.
Potency is read from the fitted curve at half-maximal effect.

This test is described as follows: qHTS for Inhibitors of human tyrosyl-DNA phosphodiesterase 1 (TDP1): qHTS in cells in absence of CPT. Also: nearly all actives have a fitted effect of over 55% in size. The note with it: DT40 Tdp1-/- hTDP1 cells, no CPT, ATP luminescence, 48 h; activity change, negative = growth inhibition: at 46.2 µM (top of the series). The procedure, abridged:
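DT40 Tdp1-/-;hTDP1 cells, no CPT (DMSO vehicle only), 400 cells/well; compounds pin-transferred; ≥48 hr, 37 °C; CellTiter-Glo 30 min RT dark, luminescence read.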
Background: In qHTS, concentration-response curves come from the screen itself.
In the case of `CC(C)N(C)C(=O)CCc1nnc(CCc2c[nH]c3ccccc23)o1`, the Potency result was “inactive”.

`NC(=O)[C@H]1CC2(CC(c3cccc(NC(=O)[C@H]4CCC(=O)N4)c3)=NO2)CN1C(=O)c1ccccc1C(=O)c1ccccc1` (stereo partly specified): the Potency entry was “inactive”.

In the case of `COC(=O)[C@]12CCCCC=C1N(CCC1=CCCCC1)C(=O)[C@H](CC(=O)N1CCSCC1)C2`, the Potency was 16.4 µM (active).

Take `O=C(Nc1ccccc1C(F)(F)F)c1cc(-c2ccc(O)cc2)on1`: the Potency entry is “inactive”.

Take `O=C(NC1CCCC1)C(c1ccc(Cl)cc1)N(C(=O)c1csnn1)C1CC1` (stereo unspecified): the Potency result was “inactive”.

In the case of `O=C(N[C@H]1CC[C@H](CC(=O)N2CCCCC2)O[C@@H]1CO)c1cccc(F)c1`, the Potency result was “inactive”.

Turning to `Oc1ccc(-c2nncn2-c2ccccc2)cc1`, the Potency entry was “inactive”.

For the compound `CCCc1c(C(=O)Nc2ccc(F)cc2)cnn1-c1ccccc1`, the Potency was 14.6 µM (active).

As to `Cc1cc2cc(CNC(=O)c3cccs3)ccc2[nH]1`, the Potency result is “inactive”.

`O=C(COC(=O)Cn1cnc2ccccc21)Nc1cccc2c1C(=O)c1ccccc1C2=O`: the Potency is 9.2 µM (active).

Regarding `O=C(CSc1nnc(-c2ccccc2)o1)N1CCOCC1`, the Potency result was “inactive”.

In the case of `CCCN(CC1CC1)C(=O)COC(=O)c1ccc(C)cc1O`, the Potency result was “inactive”.

On to `O=C(CNC(=O)c1ccccc1F)OCC(=O)c1c[nH]c2ccccc12`, for which the Potency entry was “inactive”.

Consider `O=C(CSc1nc2ccccc2c(=O)n1CCCO)NC1CC1`, for which the Potency entry is “inactive”.

As for `Cc1ccc(C)c(NC(=O)c2cc(-c3cc(C)cc(C)c3O)n[nH]2)c1`, the Potency was 13 µM (active).

Regarding `Cc1cc(C)cc(NC(=O)CCS(=O)(=O)c2cc3c4c(c2)CCN4C(=O)CC3)c1`, the Potency result was “inactive”.

For `O=C(OCC(=O)N1CCCCC1)c1ccc(OC(F)(F)F)cc1`, the Potency result is “inactive”.

As for `O=C(NNC(=O)C1CCCC1)c1ccc(F)cc1`, the Potency entry is “inactive”.

Turning to `CC(C)(C)SCCNC(=O)c1cccc([N+](=O)[O-])c1`, the Potency result was “inactive”.

For the compound `Cc1cccc(-n2ncc(Cl)c(Cl)c2=O)c1`, the Potency is 4.11 µM (active).

Turning to `COc1ccc(N2CCN(CCCNC(=O)C3CCN(S(=O)(=O)N4CCOCC4)CC3)CC2)cc1`, the Potency result was “inactive”.

For `CCOc1c(OC)cc(C2C(C#N)=C(N)Oc3n[nH]c(-c4ccncc4)c32)cc1OC` (stereo unspecified), the Potency entry was “inactive”.

As to `Cc1ccc(SCC(=O)Nc2ccc3c(c2)OCCO3)cc1`, the Potency entry was “inactive”.

With `CCCCN(CC)CCCNC(=O)CS(=O)(=O)Cc1nc(-c2cccc(OC)c2)oc1C`, the Potency result was “inactive”.

Regarding `CCOC(=O)c1c(Cc2ccc(Cl)cc2)c[nH]c1C`, the Potency result was “inactive”.

With `C(=N/Nc1cc(N2CCOCC2)nc(N2CCOCC2)n1)/c1ccccc1`, the Potency is 20.6 µM (active).

With `CC12CCC(=O)N1C(C(=O)Nc1ccc(F)c(F)c1F)CS2` (stereo unspecified), the Potency entry is “inactive”.

Consider `Cc1ccc(S(=O)(=O)N2CC[C@H]3[C@@H](C2)C(=O)C[C@@H](c2ccccc2)N3S(=O)(=O)c2ccc(C)cc2)cc1`, for which the Potency entry was “inactive”.

Turning to `O=C(COC(=O)c1cccc(Cl)c1Cl)NC1CCCCCC1`, the Potency result is “inactive”.

As to `Nc1ccc2nc3c(=O)[nH]c(=S)[nH]c3nc2c1`, the Potency entry is “inactive”.

Take `O=C(C1Cc2ccccc2CN1C(=O)c1ccco1)N1CCN(c2ccccc2)CC1` (stereo unspecified): the Potency entry is “inactive”.

Turning to `CN1CCN(c2ccc(NC(=O)c3ccccc3)cc2)CC1`, the Potency result is “inactive”.

For `Cc1c(NC(=S)NC(=O)CCc2ccccc2)c(=O)n(-c2ccccc2)n1C`, the Potency result was “inactive”.

In the case of `COCCn1cnc2c1c(=O)n(Cc1ccc(Br)cc1)c(=O)n2Cc1ccccc1`, the Potency entry was “inactive”.

In the case of `O=C(O)CSc1ccc(S(=O)(=O)N2CCCC2)cn1`, the Potency result was “inactive”.

With `CC(=NC1CCN(Cc2ccccc2)CC1)c1c(O)[nH]c(=O)[nH]c1=O`, the Potency entry is “inactive”.

As for `Cc1ccc(C(=O)N/C(=C/c2cccs2)C(=O)N2CCCCC2)cc1`, the Potency entry is “inactive”.

In the case of `O=C(COc1ccc([N+](=O)[O-])cc1Cl)Nn1cnnc1`, the Potency result is “inactive”.

For `CCC(=O)N(C)C(c1ccccc1Cl)c1nnnn1-c1c(C)cccc1C` (stereo unspecified), the Potency is 18.4 µM (active).

Consider `CC(=O)NC(Cc1ccc(F)c(F)c1)C(=O)NC1CCN(C(=O)c2ccc(C)cc2)CC1` (stereo unspecified), for which the Potency entry is “inactive”.

In the case of `Cc1ccc(-c2cn3c(n2)sc2cc(C(=O)NCc4cccs4)ccc23)c(C)c1`, the Potency was 18.4 µM (active).

As to `COc1ccc(S(=O)(=O)Nc2c(C)n(C)n(-c3ccccc3)c2=O)cc1`, the Potency result was “inactive”.

Consider `CCOC(=O)N1CCN(Cc2nc(N)nc(Nc3ccc(C)cc3)n2)CC1`, for which the Potency result is “inactive”.

Take `C=CCNC(=O)c1ccc2c3n(nc2c1)-c1ccc(C)cc1CO3`: the Potency is 18.4 µM (active).

Turning to `CCOC(=O)N1CCC(=NNC(N)=O)CC1`, the Potency entry was “inactive”.

Regarding `COc1ccc2c(c1)N(C)/C(=C1/SC(=S)N(NC(C)=O)C1=O)S2`, the Potency entry was “inactive”.

On to `COC(=O)C[C@H]1C=C[C@H](NC(=O)c2ccc(F)cc2)[C@@H](CO)O1`, for which the Potency entry is “inactive”.

For the compound `Cc1ccc(CNC(=O)CSc2nnc3c(n2)[nH]c2ccc(F)cc23)cc1`, the Potency entry was “inactive”.

`COc1cc(/C(=C/c2ccccc2)c2ccccc2)c2c(c1)oc1ccccc12`: the Potency entry was “inactive”.

`CCOC(=O)C1C(=O)NC(N2CCN(c3ccccc3)CC2)=NC1c1ccco1` (stereo unspecified): the Potency entry is “inactive”.

As to `COC(=O)C(C)Sc1ccc2nnc(-c3cccc(F)c3)n2n1` (stereo unspecified), the Potency result was “inactive”.

As for `O=C(COC(=O)c1cccs1)NCc1cccs1`, the Potency result is “inactive”.

Consider `C/C(=N\OC(=O)c1ccccc1)c1c(C)nc2cc(C)ccn12`, for which the Potency entry is “inactive”.

For the compound `Cc1oc(-c2ccccc2Cl)[n+]([O-])c1C`, the Potency was 23.1 µM (active).

In the case of `Cc1cc(C)cc(NC(=O)CSc2nc(=O)n(CCN3CCOCC3)c3c2CCC3)c1`, the Potency result is “inactive”.

On to `O=C(NC(=S)N1CCN(Cc2ccccc2)CC1)c1ccccc1`, for which the Potency result is “inactive”.

As to `COc1ccc(N2CCN(C(=O)CN3C(=O)COc4ccccc43)CC2)cc1`, the Potency entry is “inactive”.

In the case of `CC[C@]12c3[nH]c4ccc(Cl)cc4c3CCN1C(=O)[C@@H](CC(=O)NCCN1CCOCC1)C[C@@H]2C(=O)N1CCN(C(=O)C2CC2)CC1`, the Potency entry was “inactive”.

For `CCC1=Nc2cc(C(=O)NCCCN3CCOCC3)ccc2Sc2ccc(Br)cc21`, the Potency was 3.66 µM (active).

`Cc1ccc(NC(=O)CSc2nc3c([nH]c4ccccc43)c(=O)n2-c2ccccc2)c(C)c1`: the Potency is 16.4 µM (active).

As for `C/C(=N\NC(N)=S)c1ccncc1`, the Potency entry is “inactive”.

On to `O=C(c1cccs1)c1cn(CCOc2ccc(Cl)cc2)c2ccccc12`, for which the Potency is 7.31 µM (active).

As to `CC1C/C(=N/NC(=O)c2cccs2)CC(C)(C)C1` (stereo unspecified), the Potency entry is “inactive”.

Regarding `CC(=O)Nc1nc(C)c(Cc2ccccc2)c(=O)[nH]1`, the Potency entry was “inactive”.

In the case of `COc1ccc(NC(=O)C2CCC(CNS(=O)(=O)c3csc(C(N)=O)c3)CC2)cc1OC` (stereo unspecified), the Potency result is “inactive”.

On to `O=S1(=O)CC(N2CCN(CCO)CC2)CN1C1CCCC1` (stereo unspecified), for which the Potency entry was “inactive”.

For `O=C(CN1CCOCC1)Nc1cccc([N+](=O)[O-])c1`, the Potency entry is “inactive”.

Regarding `COc1ccc(-c2nn(-c3ccccc3)cc2/C=C\C(=O)N2CCOCC2)cc1[N+](=O)[O-]`, the Potency result was “inactive”.

As to `C=CCn1c(SCC(=O)NC23CC4CC(CC(C4)C2)C3)nc(O)cc1=O`, the Potency entry was “inactive”.

As for `O=S(=O)(c1ccc(F)cc1)N1CCN(Cc2ccccc2C(F)(F)F)CC1`, the Potency entry was “inactive”.

On to `COC(=O)CSc1ncnc2c1cnn2-c1ccc(C)cc1C`, for which the Potency result is “inactive”.

As for `Cc1ccc(C(=O)NC(=S)NCCN2CCOCC2)cc1`, the Potency entry is “inactive”.

Turning to `Cc1ccc(C(=O)NNC2=Nc3cc([N+](=O)[O-])ccc3OC2)cc1`, the Potency entry was “inactive”.

`O=C(Nc1cc(-c2nn(CC(=O)N3CCCCC3)c(=O)c3ccccc23)ccc1N1CCOCC1)c1ccc(Cl)cc1`: the Potency result was “inactive”.

Consider `O=c1[nH]c(CCl)nc2cc(-c3ccc(Cl)cc3)sc12`, for which the Potency is 2.31 µM (active).

Regarding `O=C(OCc1ccc([N+](=O)[O-])cc1)C1CC(=O)N(Cc2ccccc2Cl)C1` (stereo unspecified), the Potency entry is “inactive”.

As to `Cc1cc(NS(=O)(=O)c2ccc3oc(=O)c4ncn(C)c4c3c2)ccc1Br`, the Potency entry was “inactive”.

For `O=C(NCc1ccccc1)C1CCCN(S(=O)(=O)c2cccs2)C1` (stereo unspecified), the Potency entry was “inactive”.

As to `COC(=O)C1=C(C)Nc2ncnn2C1c1ccco1` (stereo unspecified), the Potency entry is “inactive”.

Turning to `Cc1cc(NC(=O)c2cccc(N3C(=O)CCC3=O)c2)no1`, the Potency result is “inactive”.

With `CSc1ncccc1C(=O)NC1CCCCCC1`, the Potency result is “inactive”.

Consider `CC(C)CNC(=O)c1cc(-c2ccc(Br)cc2)on1`, for which the Potency result is “inactive”.

Take `CSc1n[nH]c(=S)n1N`: the Potency entry is “inactive”.

Regarding `COc1ccccc1C(=O)Nc1cccc(C(=O)N2CCOCC2)c1`, the Potency result was “inactive”.

As for `COc1ccc(/C=N/NC(=O)c2ccccc2)cc1OS(=O)(=O)c1ccccc1`, the Potency was 13 µM (active).

As to `Cc1cccc(C)c1NC(=S)N1CCCCCC1`, the Potency result was “inactive”.

Take `CC(=O)c1c(OCC(=O)N(C)C2CCCCC2)ccc2c(C)cc(=O)oc12`: the Potency entry is “inactive”.

For the compound `CCn1cc(C(=O)N2CCN(Cc3ccc4c(c3)OCO4)CC2)c2cc(OC)c(OC)cc2c1=O`, the Potency entry was “inactive”.

As for `COc1ccc(C2CC(=O)Nc3cc(C)c(C)cc32)c(OC)c1OC` (stereo unspecified), the Potency is 20.6 µM (active).

As for `Fc1ccc2cnc(-c3ccccc3)cc2c1`, the Potency entry was “inactive”.

In the case of `CC1CCN(S(=O)(=O)c2ccc3[nH]c(=O)ccc3c2)CC1`, the Potency result is “inactive”.

On to `COc1ccc2[nH]c(=O)c(C3c4cc(OC)c(OC)cc4CCN3C(=O)c3ccco3)cc2c1` (stereo unspecified), for which the Potency entry was “inactive”.

As to `COc1ccc(C)cc1NC(=O)CCC(=O)Nc1nnc(C(F)(F)F)s1`, the Potency result was “inactive”.

With `Cc1ccc(C(=O)CS(C)(=O)=O)cc1`, the Potency result is “inactive”.

For the compound `Cc1ccc(-n2c(SCC(=O)Nc3ccc4c(c3)OCO4)nnc2-c2ccccn2)cc1`, the Potency entry is “inactive”.

Take `COc1ccc(OC)c(CNC(=O)CCc2nc(-c3cccs3)no2)c1`: the Potency entry is “inactive”.

With `CN(CCc1ccccc1)C(=O)c1cccc(NC(=O)Cc2cccc(NC(=O)C3CCCN(C(=O)CCc4ccccc4)C3)c2)c1` (stereo unspecified), the Potency was 13 µM (active).

On to `O=C(c1cc2ccccc2o1)N1CCN(c2cccc(C(F)(F)F)c2)CC1`, for which the Potency entry was “inactive”.

Consider `Fc1cccc(Cc2noc(CN3CCN(c4cnccn4)CC3)n2)c1`, for which the Potency entry is “inactive”.

Consider `NC(=O)CCC(NS(=O)(=O)c1ccc(Cl)cc1)C(=O)NCc1ccccc1Cl` (stereo unspecified), for which the Potency entry was “inactive”.

In the case of `CCOC(=O)c1c(C)oc2cc(Br)c(OCC(N)=O)cc12`, the Potency entry is “inactive”.

Consider `CC1Cc2cc(S(=O)(=O)CCC(=O)NCc3ccc(Cl)cc3)ccc2N1C(=O)C1CC1` (stereo unspecified), for which the Potency is 4.61 µM (active).

Take `c1ccc(Cc2c(-c3ccco3)nc3c4ccccc4ccn23)cc1`: the Potency was 20.6 µM (active).

As to `c1ccc(CCn2nnnc2CN2CCN(C3CCCC3)CC2)cc1`, the Potency result is “inactive”.

With `COc1ccc2occ(C(=O)c3ccc(N=C(C)N(C)C)cc3)c2c1`, the Potency is 23.1 µM (active).

Consider `NC(=O)COc1ccc(NC(=O)c2ccccc2-c2ccccc2)cc1`, for which the Potency result was “inactive”.
